Bioassay records as filed in PubChem BioAssay.
IL-1B inflam inh – inhibitors of inflammasome signaling (IL-1 beta secretion); activity change, % at 57.5 µM; 360,000 compounds, 4.7% hits; THP-1 LPS/ATP IL-1B secretion, AlphaLISA, 16 h; stronger effect = lower value; AID 743279; in the data active = activity change below about -50%; inconclusive = mostly about -30% to -49%; note: % is set by controls: 0 for no effect and ±100 for the full control effect
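THP-1 cells pretreated 1 hr with compounds (up to 57.5 uM final), then stimulated with LPS (250 ng/mL final) plus ATP (1.25 mM final); secreted IL-1B measured by AlphaLISA after 16 hr, decreased signal indicating inhibition.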
DT40 TDP1 CPT – growth inhibition of DT40 Tdp1-/-;hTDP1 cells with camptothecin (screen for TDP1 inhibitors); Potency, µM (titrated, usually from 46.2 µM), for the others: at the highest dose activity change, negative = growth inhibition, hits mostly inhibitors; chicken DT40 Tdp1-/-;hTDP1 cells + 20 nM CPT, ATP luminescence, 48 h; 420,000 compounds, 12% hits; AID 686979; note: potency is the fitted concentration of half-maximal effect; % is set by controls: 0 for no effect and ±100 for the full control effect; nearly all actives have a fitted effect of over 55% in size
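Chicken DT40 Tdp1-/- cells complemented with human TDP1, 400 cells/well, exposed to compounds plus 20 nM camptothecin for at least 48 h at 37 C; viability read as ATP content by CellTiter-Glo luminescence.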
TGFb SMAD3 inh – inhibitors of TGF-b signaling; Potency, µM (top dose mostly 46.1 µM), for inactives: top-dose activity, negative = inhibition, most hits filed as inhibitors; AID 588855; 410,000 compounds, 1.2% hits; HepG2 CAGA-GFP TGF-b/SMAD3 reporter, GFP fluorescence, 18 h; TGF-beta stimulated, 500 pg/mL final; note: potency is the fitted concentration of half-maximal effect; % is set by controls: 0 for no effect and ±100 for the full control effect; nearly all actives have a fitted effect of over 65% in size
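HEPG2 CAGA-GFP cells (1000/well, DMEM with 1% FBS) were pre-incubated 2 h at 37 degrees C, given compound by pin tool, then stimulated with TGF-beta at 500 pg/mL final for 18 h before per-cell GFP fluorescence imaging.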
TDP1 block – blocks human tyrosyl-DNA phosphodiesterase 1 | Potency, µM (doses to about 130 µM), inactives show top-dose activity change, negative = inhibition, usual class: inhibitors | recombinant TDP1, AlphaScreen DNA substrate cleavage | 350,000 compounds, 0.28% hits; note: potency is the fitted concentration of half-maximal effect; % is set by controls: 0 for no effect and ±100 for the full control effect; nearly all actives have a fitted effect of over 40% in size
Target sequence (Q9NUW8 whole entry, looked up): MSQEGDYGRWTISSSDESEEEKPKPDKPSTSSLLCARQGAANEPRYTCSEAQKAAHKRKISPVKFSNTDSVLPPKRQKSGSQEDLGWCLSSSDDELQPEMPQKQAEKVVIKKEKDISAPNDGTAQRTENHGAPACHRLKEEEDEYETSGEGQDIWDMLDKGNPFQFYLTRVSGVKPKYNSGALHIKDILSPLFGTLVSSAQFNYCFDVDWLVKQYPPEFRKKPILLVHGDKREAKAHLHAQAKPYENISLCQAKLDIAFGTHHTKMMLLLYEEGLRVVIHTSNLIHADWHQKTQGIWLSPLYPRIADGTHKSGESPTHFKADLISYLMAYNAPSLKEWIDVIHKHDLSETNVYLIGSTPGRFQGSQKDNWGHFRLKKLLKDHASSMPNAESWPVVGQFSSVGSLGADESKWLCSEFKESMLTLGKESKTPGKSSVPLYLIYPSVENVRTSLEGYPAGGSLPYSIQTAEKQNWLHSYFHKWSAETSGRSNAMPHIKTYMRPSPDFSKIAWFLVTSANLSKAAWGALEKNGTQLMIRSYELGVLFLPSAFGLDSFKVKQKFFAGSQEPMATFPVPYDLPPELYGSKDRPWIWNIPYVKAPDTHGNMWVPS
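Compounds were preincubated with Tdp1 (1 nM final) for 15 min at room temperature before substrate (15 nM final) started a 5 min reaction; beads (10 ug/ml final) were then added for 10 min before AlphaScreen detection.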
HepG2 tox – counter-screen for TGF-b inhibitors: cytotoxicity in HepG2 cells; Potency, µM (highest dose often 46.1 µM), without a hit: top-dose activity change, negative = cytotoxicity, actives largely listed as cytotoxic; HepG2 CAGA-GFP viability, ATP luminescence, 18 h; 410,000 compounds, 0.76% hits; AID 588856; note: potency is the fitted concentration of half-maximal effect
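CellTiter-Glo luminescence gave cytotoxicity after 18 hours at 37 degrees C. The cells were HepG2 CAGA-GFP in 1% FBS DMEM, stimulated with 500 pg/mL TGF-beta after compound addition. %Activity was normalised to no-cell wells (complete cell-killing) and DMSO (no toxicity), and curves were fitted and classified.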
TDP1 cell noCPT – qHTS for Inhibitors of human tyrosyl-DNA phosphodiesterase 1 (TDP1): qHTS in cells in absence of CPT; DT40 Tdp1-/- hTDP1 cells, no CPT, ATP luminescence, 48 h; Potency, µM (titrated, usually from 46.2 µM), inactives show at the top dose activity change, negative = growth inhibition, actives largely listed as inhibitors; 420,000 compounds, 15% hits; AID 686978, 2013; note: potency is the fitted concentration of half-maximal effect; % is set by controls: 0 for no effect and ±100 for the full control effect; nearly all actives have a fitted effect of over 55% in size
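Chicken DT40 Tdp1-/- cells stably complemented with human TDP1 were seeded at 400 cells/well with DMSO in place of 20 nM camptothecin. After compound pinning, cells grew at least 48 hr at 37 °C; viability read by CellTiter-Glo luminescence.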
Active calls of the source: *; u = inconclusive; x = not tested or not shown; [ ] = dose if it differs, or a comment. An excerpt weighted towards active compounds, which were near 18% of everything screened. Unless noted, calls come from the whole dose curve; as a rule, active = well fitted curve in the direction sought with a large enough effect; inconclusive = small, poorly fitted or top-dose-only effect, or another doubt; inactive = no such curve, though single readings can be large; an effect the other way counts as inactive or inconclusive.

SMILES | IL-1B inflam inh | DT40 TDP1 CPT | TGFb SMAD3 inh | TDP1 block | HepG2 tox | TDP1 cell noCPT
Cc1c(C)c2c(OCC(=O)Nc3cccnc3)cc3c(c2oc1=O)CCC(C)(C)O3 | -23 | -19% | 3% | x | -1% | -25%
COc1ccc(-c2nc(S(=O)(=O)c3ccc(C)cc3)c(NCc3ccccc3)o2)cc1 | x | u | 0% | x | -18% | 16µM*
COC(=O)c1ccc(CNC(=O)c2ccc3c(c2)OCCO3)cc1 | 3 | -23% | -2% | 4% | -9% | -10%
Cn1cc([N+](=O)[O-])c(C(=O)N(Cc2ccccc2)Cc2ccccc2)n1 | 10 | u | 8% | 6% | 10% | 26µM*
COc1cc(OC)c(C(=O)Nc2ccncc2)cc1OC | -60* | 10% | 4% | 2% | 15% | 9%
COc1ccc(CCNC(=O)Cn2nc(C)n3c(cc4cc(F)ccc43)c2=O)cc1OC | x | 4% | -2% | 4% | -2% | 5%
COc1ccc(S(=O)(=O)N2CCCC(C(=O)Nc3cccnc3)C2)cc1Cl (stereo not drawn) | -15 | 16µM* | 0% | 2% | -11% | 15µM*
CN(C)/C=N/N(C)c1ncccc1[N+](=O)[O-] | 5 | 4% | -1% | x | 7% | -26%
CN(C)c1ccc(NC(=S)Nc2ccc3c(c2)c(=O)n(C)n3-c2ccc(C(C)(C)C)cc2)cc1 | 5 | 21µM* | u | x | -16% | 12µM*
COc1ccc(OC)c(N(C)S(=O)(=O)c2ccc3c(c2)N(C(C)=O)CCO3)c1 | 5 | 3% | -16% | 3% | -23% | -5%
FC(F)(F)c1ccccc1-c1cncnc1NCc1ccccc1 | x | -14% | x | x | x | -13%
Cc1cccc(NC(=O)c2ccc3c(c2)CCN3S(=O)(=O)c2ccccc2)c1C | x | -28% | -24% | -2% | -19% | -28%
CCCC(C(=O)NC1CCCC1)N(Cc1ccc2c(c1)OCO2)C(=O)c1snc(C(N)=O)c1N (stereo not drawn) | -53* | u | 5% | 6% | -13% | u
CN(c1ccccc1)c1nc(C#N)nc(N2CCOCC2)n1 | x | 13µM* | -3% | 1% | -24% | 10µM*
COc1ccc(O[C@H]2C=C[C@@H](c3ccccc3)O[C@H]2CO/N=C2/c3cc(OC)ccc3O[C@@H](c3cccc(OC)c3)[C@H]2O)cc1 | x | x | x | 4%[21 µM] | x | x
CCOC(=O)c1c(NC(=O)COC(=O)CNC(=O)c2ccco2)sc(C)c1C | -6 | 5.8µM* | -23% | 0% | -24% | u
CCCCn1c(NCc2ccc3c(c2)OCO3)nc2ccccc21 | -51* | u | -29% | 3% | -38% | 26µM*
Cc1ccc(NC(=O)C2CCN(c3nnc(-n4cccc4)s3)CC2)cc1Cl | x | -13% | 3% | -6% | -20% | -15%
Cc1cnc(C)c(-c2ccc(F)c3c2OC(CNC(=O)/C=C/c2cccs2)C3)n1 (stereo not drawn) | x | u | x | x | x | 21µM*
CC(OC(=O)c1ccc(Cl)cc1)C(=O)NCC1CCCCC1 (stereo not drawn) | 3 | -21% | 2% | 1% | 1% | 10%
CC(=O)Oc1ccc(Oc2ccc(-c3noc(C)n3)cc2)cc1 | 0 | 21µM* | u | 5% | 1% | 12µM*
C=CCCC(=O)N1CCCC(Cc2cccc(Cl)c2)(C(=O)OCC)C1 (stereo not drawn) | -56* | u | -18% | x | -21% | u
COc1cccc(CN2CCC3(CC2)c2ccccc2[C@@H](NC(=O)c2ccccc2)[C@@H]3O)c1O | x | u | x | x | x | -30%
Nc1c(N=Nc2ccc([N+](=O)[O-])cc2)c(S(=O)(=O)O)cc2cc(S(=O)(=O)O)c(/C=C/c3ccccc3)c(O)c12 | x | 10µM* | -3% | x | -19% | 14µM*
COc1cccc2c3cccc(OC)c3c3[nH]cnc3c12 | -102* | u | -3% | x | -95% | 7.3µM*
SMILES | IL-1B inflam inh | DT40 TDP1 CPT | TGFb SMAD3 inh | TDP1 block | HepG2 tox | TDP1 cell noCPT
Cc1ccccc1-c1cc(-c2ccccc2O)n[nH]1 | -9 | 21µM* | -16% | 9% | -64% | 23µM*
Cc1cc(C)cc(NC(=O)N2CCc3ccccc3C2)c1 | u | -16% | -24% | 2%[56.1 µM] | -2% | -9%
Cc1ccc(C2(C)NC(=O)N(CC(=O)NNC(=O)c3cc(C)oc3C)C2=O)cc1 (stereo not drawn) | u | 20% | 19% | 3% | -6% | 7%
CCOc1ccccc1OCCCC(=O)N1CCN(S(=O)(=O)c2ccc(C)cc2)CC1 | -20 | u | -10% | 4% | -20% | u
Cc1nn(C)cc1/C=N/NC(=O)Cn1nnc(N)n1 | 6 | 6% | 5% | x | -1% | 3%
Cn1c2ccccc2c2c(C(=O)N3CCN(c4ccc(F)cc4)CC3)cn(C3CCCCC3)c(=O)c21 | x | 16µM* | u | 5% | -7% | 18µM*
S=C(NCc1ccco1)N1CCN(c2nc(-c3ccc(Cl)cc3)cs2)CC1 | -61* | u | u | 6% | -44% | u
OCC1(Cc2ccc(F)cc2)CCCN(Cc2ccc(F)cc2Cl)C1 (stereo not drawn) | -3 | -23% | u | -10% | -23% | 26µM*
O=C(c1ccccc1F)N1CCN(Cc2ccc3c(c2)OCO3)CC1 | -67* | 11% | -4% | x | -3% | -25%
Cc1sc(NC(=O)CN2CCCC2)nc1-c1ccc2c(c1)CCN2C(=O)c1cccc(F)c1 | -66* | u | 8% | 14% | -8% | 16µM*
Cc1ccccc1-n1ncc2c1CC(C)(C)CC2NC(=O)c1ccncc1 (stereo not drawn) | 2 | -10% | -14% | 1% | -1% | -20%
